Reference: the supplement of paper PMC6555819

Tested on: VDR:RXRa (NR concentration 270 nM, RXRa partner concentration 90 nM)
Experiment: PBM binding z-score (relative to random genomic background probes); higher = stronger binding; sequences stand for … in GC…GCGATTGACAGCGTAGAATGAAGG
Experimental: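 Protein-binding microarray (Agilent 4x180K custom design, double-stranded 60-nt probes: 5' GC cap, 34-nt variable region, 24-nt constant primer region; full probe sequence given). Purified or IVT nuclear receptor:RXRα heterodimers (3:1 NR:RXRα, mostly 270:90 nM) or homodimers were incubated for 1 h in PBS with 2% milk and no ligand, then detected with Alexa488 antibodies. Fluorescence from o1-orientation probes (~5 replicates averaged) was converted to z-scores against 500 random hg19 background probes. Variable regions are seed direct-repeat (DR0–DR5) sites, all their single-nucleotide variants and half-site ablations.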

Row | Sequence | PBM binding z-score
1 | GCTTGTAGATCAAGGTTAAGCAAGACTAAGCTAA | 0.0624
2 | CCTCGGTGGACAACAGGAGGTCAGAGCTGCCAGA | 1.07
3 | CCAACTAGGTCAAGGACAGTGAATCTCCGCACGC | 1.16
4 | GCGACTGGGGCATCAGCATGTTACCATAACTTAA | -0.304
5 | TCGAGTAGGTTACCATTGGGGCATTCAGCTTTCT | 0.0183
6 | ATATCAAGGTGATCGTGAGGTCGTTGATACTAAC | 3.33
7 | CGAACTAGGTTATTGACAGGACAGTGAATAGTAA | 0.204
8 | CCTACTGGGCCAAAGGTCACTGATTCCAATGCTC | 4.55
9 | ATCCCTAGGTAAAGTTCAGTGAAAGATCGATAGA | 1.37
10 | CGTAGTTGGTCAAGGTCACACACGCTATAGGTAC | 4.2
11 | GCGACTGGGGCATCAGCAGGTTAACATAACTTAA | 0.126
12 | GCGACTGGGGTAAAGCAGGTTACCATAAGGTTGG | 1.15
13 | CGTCCAAGATCAGCAGGTCAGTGAAAGCGACGTG | 0.173
14 | AGAATGAGGTTAAGATCAGGGACACAGAATACAT | 1.93
15 | GGAACGAGGGCAAAGTTGATATCATCTGTCGACG | 1.34
16 | TTACCAACGTGAAAGGTCGTTGATGCACGCCTTG | 1.74
17 | CCTGCTAGGGCAATGGTCAGCTAAAGCAGCTCGC | -0.874
18 | TCTATTAGTTGATTAGGGCAACGGAAACAGCGGA | 0.621
19 | ATCGAAAGGTCGCGGTGAGTATAGAGAAAGGGAA | 3.74
20 | CCGAGTAGGTTATGGGGCGTTCAGGCAACGGTGA | 0.0035

Row | Sequence | PBM binding z-score
21 | ATCTCTAGTTAAAGTTCAGTGAAAGATCGATAGA | 1.64
22 | CCTTCCGGGTCACTGACAGGTTATAGCATTTGGA | 3.83
23 | ACTAGCAGGCCAAGGGCCACTCAAGATTAGTCCG | -0.798
24 | ATCCCTAGGTAAAGATAGTTCAGTGAATGCAAAT | 0.829
25 | AGAACGAGGGCACCCTGAGTTGATAGCAGAGTAG | 1.47
26 | CCAGACAGGTGAGAAGGTAGCTCAGCCTCGATTA | -0.387
27 | GCTAGTTGGTCAGTAAAAGGTCACGCACCGGTCG | 4.36
28 | GCTTGTAGATCAAGGTTAAGTAAGACTAAGCTAA | 0.257
29 | GCTATTAGTTGGAAGGGCAACCGAATGATTCTCG | -0.223
30 | ATATGTAGGTTACATCCGGGACATTCAGGCTATG | 1.14
31 | CTCGAAAGGTCGGTTGAGGTGAGTAGACGGATAA | 1.99
32 | GCTTACGGGTCAAAGGGTATAGCATGAATAGAAT | 5.84
33 | AGAACGAGGGCAATGAGTTGATAGGACGGGTGGC | 5.22
34 | GCTCGGAGGAAAAGGTCAGAGCTTTGTCCGTAGA | 2.14
35 | GCTCGTTGGTCAGTAAAAGGTCACACACCGGTCG | 4.26
36 | CGTCAAAGTTCAAGGTATCGTAACAGAAAGCAGC | 3.74
37 | GCAGACAGGTGAAACGCAGGTAACTCATGGTGGC | -0.567
38 | GTTTACGGGTCAAAGGTTATAGCATGAATAGAAT | 5.82
39 | CGTCGAAGTTCAAGGTAACGTAACAGAAAGCAGC | 2.09
40 | ATCGAAAGGTCGCGAGGTGAGTATACAGAAAGGC | 3.53
